± gives the standard deviation of the averaged measurements.
What follows are compounds tested on AEK1 (Tb927.3.2440) (assay: percent reduction in TR-FRET probe signal relative to DMSO control; higher = stronger displacement of ATP-site probe (binding)). Details: 1 µM; incubation time 1 h.

Compound	percent reduction in TR-FRET probe signal [%]
Cc1cnc(Nc2ccc(OCCN3CCCC3)cc2)nc1Nc1cccc(S(=O)(=O)NC(C)(C)C)c1	31.6 ± 15
O=C1c2ccc(Nc3ccc(F)cc3F)cc2CCc2ccc(OC[C@H](O)CO)cc21 [Skepinone-L]	-1.27 ± 10
O=C(c1ccc(Nc2nccc(-c3cc4ccccc4s3)n2)cc1)N1CCC(N2CCCC2)CC1 [IKK-16 (IKK Inhibitor VII)]	4.07 ± 9.4
COc1cc(F)c(F)c(Nc2ccc(I)cc2F)c1NS(=O)(=O)C1(C[C@H](O)CO)CC1 [Refametinib (RDEA119, Bay 86-9766)]	-1.27 ± 14
CC(C)(O)CNc1ncc(-c2ccnc(Nc3ccnc(Cl)c3)n2)c(CC2CC2)n1	4.25 ± 12
CCCNC(=O)Nc1ccc(Oc2ncnc3cc(OC)c(OC)cc23)cc1Cl	-3.67 ± 12
N[C@@H]1CCCN(c2c(/C=C3\SC(=O)NC3=O)cccc2-c2ccccc2)C1	-4.54 ± 7.8
COc1cccc2cc(-c3nc([C@H]4CC[C@H](C(=O)O)CC4)n4ncnc(N)c34)[nH]c12	-0.417 ± 9.2
C=CC(=O)N1CCCC(n2nc(-c3ccc(Oc4ccccc4)cc3)c3c(N)ncnc32)C1 (configuration not stated)	4.46 ± 4.9
Oc1ccc(Nc2nc(-c3ccc(Cl)cc3)cs2)cc1	-4.54 ± 4.1
FC(F)(F)c1ccc(/C=C/c2nc(COc3ccc(CCCCn4ccnn4)cc3)co2)cc1 [Mubritinib (TAK 165)]	0.627 ± 0.93
CC(C)[C@H](CO)Nc1nc(Nc2cccc(Cl)c2)c2ncn(C(C)C)c2n1 [Purvalanol A]	4.44 ± 18

— the supplement of paper PMC10720658
